Assay results from the supplement of paper PMC4466140.

B1: unnamed (peptide)
chain: RNNRPVPPPPPMRTT
B2: unnamed (peptide)
chain: PPPPPPPPPPPLPQS

The binders below were run against SpBzz1-D2 (assay: SPOT peptide array binding signal intensity (averaged, normalized) (arbitrary units (background-subtracted, floor 0; scale differs between SH3 domains)); higher = stronger binding of the SH3 domain to the peptide).
Outline: (§1)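 Detection of bound protein relied on anti-GST antibody, an HRP anti-mouse secondary and luminol, with imaging and quantification in Genespotter. The bound protein was GST-fused SH3 domains from four yeast species, incubated at 10 μg/ml overnight at 4°C in TBS-based blocking buffer on cellulose membranes carrying synthetic 15-mer peptides with cysteines replaced by serines. Binding signal is normalized, background-subtracted spot intensity averaged over replicates, in arbitrary units that differ between domains.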

Binder | SPOT peptide array binding signal intensity
B1 | 28.8
B2 | 31.2

Each binder was assayed against SpCyk3 in the same assay as above.
Outline: as §1

Binder | SPOT peptide array binding signal intensity
B1 | 23
B2 | 1

The binders below were run against SpHof1 in the same assay as above.
Outline: as §1

Binder | SPOT peptide array binding signal intensity
B1 | 22.8
B2 | ≤ 0

Each binder was assayed against SpHof1-2 in the same assay as above.
Outline: as §1

Binder | SPOT peptide array binding signal intensity
B1 | 24.8
B2 | ≤ 0

Each binder was assayed against SpHof1-3 in the same assay as above.
Outline: as §1

Binder | SPOT peptide array binding signal intensity
B1 | 98.2
B2 | ≤ 0

What follows are binders tested against SpHse1 in the same assay as above.
Outline: as §1

Binder | SPOT peptide array binding signal intensity
B1 | 52
B2 | 21

The binders below were run against SpLsb1 in the same assay as above.
Outline: as §1

Binder | SPOT peptide array binding signal intensity
B1 | 44.2
B2 | 4.5

The binders below were run against SpLsb4 in the same assay as above.
Outline: as §1

Binder | SPOT peptide array binding signal intensity
B1 | 1450
B2 | 31

The binders below were run against SpMyo1 in the same assay as above.
Outline: as §1

Binder | SPOT peptide array binding signal intensity
B1 | 662
B2 | 1470

These binders were tested against SpNbp2 in the same assay as above.
Outline: as §1

Binder | SPOT peptide array binding signal intensity
B1 | 8.5
B2 | 2

These binders were tested against SpPex13 in the same assay as above.
Outline: as §1

Binder | SPOT peptide array binding signal intensity
B1 | 19.5
B2 | ≤ 0

The binders below were run against SpRvs167 in the same assay as above.
Outline: as §1

Binder | SPOT peptide array binding signal intensity
B1 | 1030
B2 | 124

Each binder was assayed against SpSla1-D1-D2 in the same assay as above.
Outline: as §1

Binder | SPOT peptide array binding signal intensity
B1 | 134
B2 | 1.5

The binders below were run against SpSla1-D3 in the same assay as above.
Outline: as §1

Binder | SPOT peptide array binding signal intensity
B1 | 7
B2 | ≤ 0

The binders below were run against AgAbp1 in the same assay as above.
Outline: as §1

Binder | SPOT peptide array binding signal intensity
B2 | 9

Each binder was assayed against AgBbc1 in the same assay as above.
Outline: as §1

Binder | SPOT peptide array binding signal intensity
B2 | 0.5

What follows are binders tested against AgBem1-D1 in the same assay as above.
Outline: as §1

Binder | SPOT peptide array binding signal intensity
B2 | 28

Each binder was assayed against AgBzz1-D1 in the same assay as above.
Outline: as §1

Binder | SPOT peptide array binding signal intensity
B2 | 5

The binders below were run against AgBzz1-D2 in the same assay as above.
Outline: as §1

Binder | SPOT peptide array binding signal intensity
B2 | 1

The binders below were run against AgCyk3 in the same assay as above.
Outline: as §1

Binder | SPOT peptide array binding signal intensity
B2 | 2

What follows are binders tested against AgFus1 in the same assay as above.
Outline: as §1

Binder | SPOT peptide array binding signal intensity
B2 | ≤ 0

Each binder was assayed against AgHof1 in the same assay as above.
Outline: as §1

Binder | SPOT peptide array binding signal intensity
B2 | 228

These binders were tested against AgHse1 in the same assay as above.
Outline: as §1

Binder | SPOT peptide array binding signal intensity
B2 | ≤ 0

What follows are binders tested against AgLsb1 in the same assay as above.
Outline: as §1

Binder | SPOT peptide array binding signal intensity
B2 | ≤ 0

Each binder was assayed against AgLsb4 in the same assay as above.
Outline: as §1

Binder | SPOT peptide array binding signal intensity
B2 | ≤ 0

These binders were tested against AgMyo5 in the same assay as above.
Outline: as §1

Binder | SPOT peptide array binding signal intensity
B2 | 688

These binders were tested against AgNbp2 in the same assay as above.
Outline: as §1

Binder | SPOT peptide array binding signal intensity
B2 | 2

What follows are binders tested against AgRvs167 in the same assay as above.
Outline: as §1

Binder | SPOT peptide array binding signal intensity
B2 | 4.67

Each binder was assayed against AgSho1 in the same assay as above.
Outline: as §1

Binder | SPOT peptide array binding signal intensity
B2 | ≤ 0

What follows are binders tested against AgSla1-D1-D2 in the same assay as above.
Outline: as §1

Binder | SPOT peptide array binding signal intensity
B2 | ≤ 0

Each binder was assayed against AgSla1-D3 in the same assay as above.
Outline: as §1

Binder | SPOT peptide array binding signal intensity
B2 | 0.5

The binders below were run against CaAbp1-D1 in the same assay as above.
Outline: as §1

Binder | SPOT peptide array binding signal intensity
B2 | 4.5

The binders below were run against CaAbp1-D2 in the same assay as above.
Outline: as §1

Binder | SPOT peptide array binding signal intensity
B2 | 3

What follows are binders tested against CaBbc1 in the same assay as above.
Outline: as §1

Binder | SPOT peptide array binding signal intensity
B2 | ≤ 0

The binders below were run against CaBem1-D1 in the same assay as above.
Outline: as §1

Binder | SPOT peptide array binding signal intensity
B2 | ≤ 0

These binders were tested against CaBzz1-D1 in the same assay as above.
Outline: as §1

Binder | SPOT peptide array binding signal intensity
B2 | 1610

The binders below were run against CaBzz1-D2 in the same assay as above.
Outline: as §1

Binder | SPOT peptide array binding signal intensity
B2 | 313

Each binder was assayed against CaCyk3 in the same assay as above.
Outline: as §1

Binder | SPOT peptide array binding signal intensity
B2 | ≤ 0

What follows are binders tested against CaFus1 in the same assay as above.
Outline: as §1

Binder | SPOT peptide array binding signal intensity
B2 | 8.5

What follows are binders tested against CaHof1 in the same assay as above.
Outline: as §1

Binder | SPOT peptide array binding signal intensity
B2 | 0.75

These binders were tested against CaHse1 in the same assay as above.
Outline: as §1

Binder | SPOT peptide array binding signal intensity
B2 | 11.2

These binders were tested against CaLsb1 in the same assay as above.
Outline: as §1

Binder | SPOT peptide array binding signal intensity
B2 | 2.25

Each binder was assayed against CaLsb4 in the same assay as above.
Outline: as §1

Binder | SPOT peptide array binding signal intensity
B2 | 16

What follows are binders tested against CaMyo5 in the same assay as above.
Outline: as §1

Binder | SPOT peptide array binding signal intensity
B2 | 235

What follows are binders tested against CaNbp2 in the same assay as above.
Outline: as §1

Binder | SPOT peptide array binding signal intensity
B2 | 34

What follows are binders tested against CaRvs167 in the same assay as above.
Outline: as §1

Binder | SPOT peptide array binding signal intensity
B2 | 2.83

These binders were tested against CaRvs167-3 in the same assay as above.
Outline: as §1

Binder | SPOT peptide array binding signal intensity
B2 | ≤ 0

The binders below were run against CaSho1 in the same assay as above.
Outline: as §1

Binder | SPOT peptide array binding signal intensity
B2 | ≤ 0

These binders were tested against CaSla1-D1-D2 in the same assay as above.
Outline: as §1

Binder | SPOT peptide array binding signal intensity
B2 | ≤ 0

The binders below were run against CaSla1-D3 in the same assay as above.
Outline: as §1

Binder | SPOT peptide array binding signal intensity
B2 | 1

The binders below were run against ScAbp1 in the same assay as above.
Outline: as §1

Binder | SPOT peptide array binding signal intensity
B2 | ≤ 0

What follows are binders tested against ScBbc1 in the same assay as above.
Outline: as §1

Binder | SPOT peptide array binding signal intensity
B2 | 1.25

The binders below were run against ScBem1-D1 in the same assay as above.
Outline: as §1

Binder | SPOT peptide array binding signal intensity
B2 | ≤ 0

What follows are binders tested against ScBzz1-D1 in the same assay as above.
Outline: as §1

Binder | SPOT peptide array binding signal intensity
B2 | 9

The binders below were run against ScBzz1-D2 in the same assay as above.
Outline: as §1

Binder | SPOT peptide array binding signal intensity
B2 | 2

The binders below were run against ScCyk3 in the same assay as above.
Outline: as §1

Binder | SPOT peptide array binding signal intensity
B2 | ≤ 0

What follows are binders tested against ScFus1 in the same assay as above.
Outline: as §1

Binder | SPOT peptide array binding signal intensity
B2 | 1.5

These binders were tested against ScHof1 in the same assay as above.
Outline: as §1

Binder | SPOT peptide array binding signal intensity
B2 | 20

What follows are binders tested against ScHse1 in the same assay as above.
Outline: as §1

Binder | SPOT peptide array binding signal intensity
B2 | ≤ 0

What follows are binders tested against ScLsb1 in the same assay as above.
Outline: as §1

Binder | SPOT peptide array binding signal intensity
B2 | ≤ 0

Each binder was assayed against ScLsb2 in the same assay as above.
Outline: as §1

Binder | SPOT peptide array binding signal intensity
B2 | ≤ 0

These binders were tested against ScLsb3 in the same assay as above.
Outline: as §1

Binder | SPOT peptide array binding signal intensity
B2 | 42.5

These binders were tested against ScLsb4 in the same assay as above.
Outline: as §1

Binder | SPOT peptide array binding signal intensity
B2 | 7

The binders below were run against ScMyo3 in the same assay as above.
Outline: as §1

Binder | SPOT peptide array binding signal intensity
B2 | 1490

Each binder was assayed against ScMyo5 in the same assay as above.
Outline: as §1

Binder | SPOT peptide array binding signal intensity
B2 | 1040

These binders were tested against ScNbp2 in the same assay as above.
Outline: as §1

Binder | SPOT peptide array binding signal intensity
B2 | ≤ 0

The binders below were run against ScPex13 in the same assay as above.
Outline: as §1

Binder | SPOT peptide array binding signal intensity
B2 | 51.5

These binders were tested against ScRvs167 in the same assay as above.
Outline: as §1

Binder | SPOT peptide array binding signal intensity
B2 | ≤ 0

The binders below were run against ScSho1 in the same assay as above.
Outline: as §1

Binder | SPOT peptide array binding signal intensity
B2 | ≤ 0

Each binder was assayed against ScSla1-D1-D2 in the same assay as above.
Outline: as §1

Binder | SPOT peptide array binding signal intensity
B2 | ≤ 0

The binders below were run against ScSla1-D3 in the same assay as above.
Outline: as §1

Binder | SPOT peptide array binding signal intensity
B2 | 0.75

These binders were tested against SpAbp1-D1 in the same assay as above.
Outline: as §1

Binder | SPOT peptide array binding signal intensity
B2 | 12.5

What follows are binders tested against SpBbc1 in the same assay as above.
Outline: as §1

Binder | SPOT peptide array binding signal intensity
B2 | 0.5

What follows are binders tested against SpBzz1-D1 in the same assay as above.
Outline: as §1

Binder | SPOT peptide array binding signal intensity
B2 | 2670
